# Screening results (PubChem BioAssay)
# An excerpt weighted towards active compounds, which were near 13% of everything screened.
# USP8 block = human USP8 deubiquitinase inhibition | AID 1645853 | hit rate 4.2% among 47,000 | inhibition, % at 20 µM | purified USP8, Ub-rhodamine cleavage fluorescence, 30 min
# USP28 inh = blocks human USP28 ubiquitin-rhodamine cleavage. AID 1645857. inhibition, % at 25 µM. Q96RU2. purified USP28, Ub-rhodamine cleavage fluorescence, 30 min. hit rate 3% among 47,000
# USP30 inh = inhibitors of human USP30 deubiquitinase; purified USP30, Ub-rhodamine cleavage fluorescence; inhibition, % at 25 µM; hit rate 5.3% among 47,000; AID 1645860
# Target sequence (Q70CQ3 whole entry, looked up): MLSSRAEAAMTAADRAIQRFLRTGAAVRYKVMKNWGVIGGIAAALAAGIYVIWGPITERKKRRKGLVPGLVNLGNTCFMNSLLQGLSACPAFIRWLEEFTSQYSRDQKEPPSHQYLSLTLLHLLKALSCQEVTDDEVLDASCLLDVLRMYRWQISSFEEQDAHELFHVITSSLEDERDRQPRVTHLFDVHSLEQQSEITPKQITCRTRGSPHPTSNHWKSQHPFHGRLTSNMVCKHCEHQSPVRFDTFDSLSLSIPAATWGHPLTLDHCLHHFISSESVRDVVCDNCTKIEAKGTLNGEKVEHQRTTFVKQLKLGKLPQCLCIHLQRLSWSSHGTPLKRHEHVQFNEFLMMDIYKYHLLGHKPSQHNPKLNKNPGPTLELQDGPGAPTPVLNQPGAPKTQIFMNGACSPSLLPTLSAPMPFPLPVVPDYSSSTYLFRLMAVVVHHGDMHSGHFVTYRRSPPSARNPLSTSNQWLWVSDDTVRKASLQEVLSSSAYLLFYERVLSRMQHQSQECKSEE
# USP17 inh = blocks human USP17 ubiquitin-rhodamine cleavage; A8MUK1; purified USP17, Ub-rhodamine cleavage fluorescence, 3 h; inhibition, % at 50 µM; hit rate 6.5% among 47,000; AID 1645855
# A number is an active result; – = inactive; · = no result shown. No stated cut-off is given here; in the data, active means inhibition above about 30%; inactive means the rest.
SMILES,USP8 block,USP28 inh,USP30 inh,USP17 inh
CCN(CCO)c1ccc(NC(=O)c2ccccc2)c(C)c1,–,–,–,–
Cc1cccc(OCCCn2c(CN(C)C(=O)c3ccco3)nc3ccccc32)c1,–,–,–,–
Fc1cccc(Cc2nc(-c3ccc4nncn4c3)no2)c1,–,·,·,–
O=C(Nc1cccc(-c2nc3cnccc3o2)c1)c1ccccc1F,–,·,·,44
c1cncc(-c2cnc3sc(NCC4CC4)nn23)c1,–,–,–,–
O=C(Nc1cccc(C(F)(F)F)c1)c1ccc(-c2nc(-c3ccc(Cl)cc3Cl)cs2)cc1,–,–,–,32.1
CCn1ncc2c1C(COC)CN(C(=O)c1cccn1C)C2 (configuration not stated),–,–,–,–
Cc1ccc(CNC(=O)CCC(=O)NCc2ccc3c(c2)OCO3)o1,–,–,–,38
Cc1ccc(S(=O)(=O)N2CCC3(CC2)NC(=O)c2ccccc2N3)cc1C,–,–,–,58
O=C(Nc1ccccc1)NS(=O)(=O)c1ccc2oc(-c3cccnc3)nc2c1,–,–,–,–
Fc1ccc(Cc2nc(-c3ccc4nncn4c3)no2)cc1,–,58,–,–
Cc1ccc(NC(=O)c2ccc(N3CCCCC3)nn2)cc1F,–,–,–,–
O=C(CSc1nnc2sc3ccccc3n12)NCc1ccc2c(c1)OCO2,–,–,–,32
CC(C)(C)C(=O)[C@@H]1[C@@H](C(=O)c2ccc3c(c2)OCO3)[C@@]2(C(=O)Nc3ccccc32)[C@H]2c3ccccc3C=CN12,92.9,30.7,–,81.6
CC(OC(=O)c1ccc2ncsc2c1)C(=O)Nc1ccc2c(c1)OCO2 (configuration not stated),–,–,–,–
O=C(c1cn2cc(Cl)ccc2n1)N1CCC(Cc2ccccc2)CC1,–,–,30,–
Cc1cccc(S(=O)(=O)N2CCC(n3cnnc3C3CC3)CC2)c1,–,–,–,–
O=C(CCCc1nnc2c(=O)n(-c3cccc(F)c3)ccn12)NCCc1ccccc1,–,–,–,–
CC(C(=O)NCCc1ccccc1)n1nc(-c2ccccc2)c2cc(Cl)ccc21 (configuration not stated),31,–,55,48
Cc1cccc2cc(CN(Cc3ccc4c(c3)OCO4)C(=O)NCc3ccccc3)c(=O)[nH]c12,–,–,36,–
Cc1nc(-c2noc(-c3ccncc3)n2)cn1CC(=O)N1CCN(c2ccc(F)cc2)CC1,–,–,62,–
COc1cccc(NC(=O)COc2cccc3c2OC(C)(C)C3)c1,–,–,–,–
COc1ccccc1Nc1ncc(C(=O)NCc2ccc3c(c2)OCO3)c2ccccc12,63,–,–,32
CC(C)c1nc2sc3c(NCCN4CCOCC4)ncnc3c2c2c1CCC2,–,34.6,–,–
COc1cccc(-c2cncc(C3CN(S(=O)(=O)N4CCCC4)CCO3)n2)c1 (configuration not stated),–,–,–,–
SMILES,USP8 block,USP28 inh,USP30 inh,USP17 inh
Nc1nc(CN2CCN(S(=O)(=O)c3ccc4c(c3)CCC4)CC2)nc2ccccc12,–,–,–,–
COc1ccccc1-c1nc(CC(=O)Nc2cc(Cl)cc(Cl)c2)no1,–,–,–,–
CCOC(=O)c1cc2c(ccn2C)n1Cc1ccc(C#N)cc1,71,–,–,–
O=C(NC(Cc1ccccc1)c1nc2ccccc2[nH]1)C1CC1 (configuration not stated),48,–,–,54
COc1ccc(S(=O)(=O)N2CCCCC2)cc1NC(=O)c1ccc(OCC2CCCO2)cc1 (configuration not stated),–,–,47,–
O=C(CSc1nc2ccccc2[nH]1)c1c[nH]c2ccccc12,–,–,33,–
O=S1(=O)CCC(n2nccc2-c2ccccc2)C1 (configuration not stated),–,–,–,–
COc1ccc(CC(=O)N2CCN(c3ccc(Nc4ccccn4)nn3)CC2)cc1,–,37,–,·
O=S(=O)(c1ccc(S(=O)(=O)N2CCCCC2c2cccnc2)cc1)N1CCOCC1 (configuration not stated),–,–,–,–
CSc1nc(Cc2ccc(Cl)cc2)nc2ccccc12,–,55.5,–,–
O=C(Nc1cccnc1)C1c2ccccc2C(=O)N(c2ccccc2)C12CCCCC2 (configuration not stated),49,–,–,–
COc1ccc2c(c1)O/C(=C\c1cc(OC)c(OC)c(OC)c1)C2=O,–,–,–,–
Cc1c(Cc2ccccc2)c(=O)oc2cc3occ(-c4ccc5ccccc5c4)c3cc12,–,–,–,32
